Data reported in PubChem BioAssay.
The source made the active and inactive calls.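 The calls were made as follows, unless noted: active = response below a set limit, under 55% cells CD8-positive and vesicle-bound, and CD8 cells' 90th-percentile brightness under 279; inactive = the rest.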

Key:
[1] = reduced mouse 2C T cell binding to pMHC/ICAM-1 vesicles – MLPCN validation set, flow cytometry, LFA-1/ICAM-1 modulator project, pilot screen (AID 2523); settings: 2C mouse CD8+ T cells, at 7 µM, stronger effect = lower value; double positive events: measured here: CD8+/vesicle+ event percentage;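 as to vesicle binding response: mean PE anti-B7-1 fluorescence of CD8+ cells relative to row control; 100% = QL9-loaded vesicles with DMSO vehicle in the same plate row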
[2] = molecular target: Integrin beta-1 (Homo sapiens) + Integrin alpha-4 (Homo sapiens) (UniProt P13612+P05556); experiment: alpha4beta1 integrin LIBS antibody binding reduction – U937 cells, HUTS-21 mAb, flow cytometry, validation set, VLA-4 allosteric modulator project, pilot screen (AID 2674;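 active = inhibition above 50%, about 3 SD of the validation set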;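 also: antibody binding induced by the VLA-4 ligand LDV present at three times its Kd; 0% = LDV ligand with antibody and no compound and 100% = antibody without LDV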); settings: HUTS-21 LIBS mAb binding, at 6.7 µM, stronger effect = higher value, binding induced by LDV ligand
[3] = calorie-restriction mimetic ROS inhibitors, yeast – validation compound set, pilot screen (AID 2706;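 active = superoxide response below 65% of plate, a cut near 3 SD across the whole screen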;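 also: yeast exposed to compound for one week at 30 degrees C before staining; 100% = mean of all compound wells on the same plate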); settings: S. cerevisiae aging, superoxide DHE fluorescence; at 10 µM, stronger effect = lower value
[4] = molecular target: Beta-adrenergic receptor kinase 1 (Homo sapiens) (UniProt P25098); experiment: GRK2 binders displacing RNA aptamer, biochemical, validation, human GRK2, bead flow cytometry (AID 488806;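 active = aptamer binding inhibition above 30%, about 3 SD of noise from non-fluorescent compounds; inactive = inhibition at or below 30%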); settings: bead-bound GRK2, FAM-aptamer displacement, at 10 µM, stronger effect = higher value
[5] = molecular target: AP-2 complex subunit beta (Homo sapiens) (UniProt P63010); experiment: beta-arrestin/AP2 interaction blockers – biochemical, validation set, GST-AP2 beads, flow cytometry, pilot screen (AID 504541;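 active = inhibition above 54%, about 3 SD of non-fluorescent compounds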;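 also: AP2 carries R879A mutation and is captured from E. coli lysate; bead-bound FITC arrestin peptide fluorescence measuring arrestin peptide binding to AP2; 0% = DMSO wells and 100% = excess unlabeled arrestin peptide control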); settings: FITC arrestin peptide, at 10 µM, stronger effect = higher value, AP2 beta2 appendage fragment, R879A mutant
[6] = cytosolic pH regulators acting via V-ATPase – S. cerevisiae, pHLuorin, HTS validation (AID 504600; in the data active = response above about 15%;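 also: plate controls were DMSO for no effect and reference compound for full effect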); settings: V-ATPase proton transport, at 10 µM, stronger effect = higher value
[7] = system: anti-desmoglein-3 scFv antibody binding to human DSG3; experiment: blockers of pathogenic pemphigus antibody–desmoglein-3 binding – biochemical, validation compound set, bead-based, flow cytometry, pilot screen (AID 588368;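 active = binding below the plate cutoff, the plate median minus 3 SD, with a reading above zero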;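 also: signal is the median channel fluorescence of bead-bound GFP antibody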); settings: Protein G beads, DSG3-Fc, scFv-GFP binding, at 10 µM, stronger effect = lower value
[8] = Nile Red efflux blockade in pump-expressing yeast – validation compound set, multiplex, phenotypic, pilot screen (AID 588506;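 active = efflux inhibition above 0.42, the validation set average plus 4 SD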;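 also: Nile Red retained in cells so higher fluorescence means more efflux inhibition; 0 = negative control wells and 1 = enniatin B 25 µM full block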); settings: S. cerevisiae pump-expressing triplex, Nile Red efflux flow cytometry; at 10 µM; stronger effect = higher value; the pumps come from Candida albicans
[9] = molecular target: ATP-binding cassette sub-family B member 6 (Homo sapiens) (UniProt Q9NP58); experiment: blockers of ABCB6-driven porphyrin uptake – K562-ABCB6 cells, flow cytometry, validation set, pilot screen (AID 588550;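 active = inhibition above the screen-wide mean plus 3 SD, about 51%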;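 also: 0% = DMSO wells and 100% = benzethonium chloride 70 µM positive control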); settings: K562-ABCB6 porphyrin accumulation, 1 h, at 10 µM, stronger effect = higher value
[10] = AML differentiation inducers, ER-HoxA9 marrow cells – cell-based, GFP/MAC1 double positive, flow cytometry, validation set, primary screen (AID 588685;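 active = differentiation response of at least 50%, scaled between solvent and reference control, from cells with both markers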;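 also: compound exposure lasts four days before antibody staining and flow analysis; 0% = DMSO wells and 100% = 5 µM fulvestrant positive control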); settings: stronger effect = higher value, normalized: vehicle 0, fulvestrant 100
[11] = molecular target: Beta-2 adrenergic receptor (Homo sapiens) (UniProt P07550); experiment: agonist-induced loss of surface beta2AR – cell-based, FAP fluorogen, flow cytometry, validation set, pilot screen (AID 504459;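 active = percent response above 42, roughly 3 SD of non-fluorescent test compounds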;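 also: agonist-driven loss of surface beta2AR via internalization measured by FAP dye flow cytometry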); settings: Am2.2-beta2AR cells, at 10 µM, stronger effect = higher value
Beta-2 adrenergic receptor (Homo sapiens), sequence (P07550 whole entry, looked up): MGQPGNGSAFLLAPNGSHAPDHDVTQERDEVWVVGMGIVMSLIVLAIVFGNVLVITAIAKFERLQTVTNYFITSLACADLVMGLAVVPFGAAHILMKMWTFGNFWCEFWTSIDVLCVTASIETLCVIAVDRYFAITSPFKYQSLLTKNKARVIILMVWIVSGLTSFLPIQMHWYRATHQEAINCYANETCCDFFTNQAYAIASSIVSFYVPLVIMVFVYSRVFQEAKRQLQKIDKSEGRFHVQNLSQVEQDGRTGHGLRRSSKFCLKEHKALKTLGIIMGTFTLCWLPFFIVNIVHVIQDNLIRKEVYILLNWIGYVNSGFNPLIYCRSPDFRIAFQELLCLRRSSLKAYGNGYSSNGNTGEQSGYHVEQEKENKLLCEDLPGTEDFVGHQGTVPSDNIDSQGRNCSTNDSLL

AP-2 complex subunit beta (Homo sapiens), sequence (P63010 whole entry, looked up, the tested form may be a part, one chain of several): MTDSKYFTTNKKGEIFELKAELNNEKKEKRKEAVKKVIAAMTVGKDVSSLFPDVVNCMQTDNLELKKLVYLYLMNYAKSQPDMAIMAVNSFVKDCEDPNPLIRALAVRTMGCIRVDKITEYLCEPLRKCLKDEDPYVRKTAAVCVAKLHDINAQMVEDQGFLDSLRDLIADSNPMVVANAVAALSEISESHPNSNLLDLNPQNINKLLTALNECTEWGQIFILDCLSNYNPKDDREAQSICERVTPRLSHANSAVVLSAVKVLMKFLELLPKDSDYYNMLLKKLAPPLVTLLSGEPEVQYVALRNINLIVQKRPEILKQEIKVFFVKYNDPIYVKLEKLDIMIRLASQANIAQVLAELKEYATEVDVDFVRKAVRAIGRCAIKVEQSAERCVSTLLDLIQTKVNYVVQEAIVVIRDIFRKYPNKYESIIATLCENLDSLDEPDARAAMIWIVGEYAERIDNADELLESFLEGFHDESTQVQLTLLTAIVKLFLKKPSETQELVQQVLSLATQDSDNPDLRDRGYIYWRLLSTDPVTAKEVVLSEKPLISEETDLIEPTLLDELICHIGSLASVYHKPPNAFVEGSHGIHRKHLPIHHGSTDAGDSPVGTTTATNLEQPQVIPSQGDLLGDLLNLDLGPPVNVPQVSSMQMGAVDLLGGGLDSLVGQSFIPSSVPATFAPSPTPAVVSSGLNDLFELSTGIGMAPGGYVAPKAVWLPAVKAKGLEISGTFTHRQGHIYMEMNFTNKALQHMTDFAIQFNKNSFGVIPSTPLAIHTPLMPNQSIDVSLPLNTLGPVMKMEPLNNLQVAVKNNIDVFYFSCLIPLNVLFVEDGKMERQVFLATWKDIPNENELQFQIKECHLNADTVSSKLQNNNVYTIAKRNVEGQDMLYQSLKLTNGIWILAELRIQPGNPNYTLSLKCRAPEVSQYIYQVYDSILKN
Beta-adrenergic receptor kinase 1 (Homo sapiens), sequence (P25098 whole entry, looked up): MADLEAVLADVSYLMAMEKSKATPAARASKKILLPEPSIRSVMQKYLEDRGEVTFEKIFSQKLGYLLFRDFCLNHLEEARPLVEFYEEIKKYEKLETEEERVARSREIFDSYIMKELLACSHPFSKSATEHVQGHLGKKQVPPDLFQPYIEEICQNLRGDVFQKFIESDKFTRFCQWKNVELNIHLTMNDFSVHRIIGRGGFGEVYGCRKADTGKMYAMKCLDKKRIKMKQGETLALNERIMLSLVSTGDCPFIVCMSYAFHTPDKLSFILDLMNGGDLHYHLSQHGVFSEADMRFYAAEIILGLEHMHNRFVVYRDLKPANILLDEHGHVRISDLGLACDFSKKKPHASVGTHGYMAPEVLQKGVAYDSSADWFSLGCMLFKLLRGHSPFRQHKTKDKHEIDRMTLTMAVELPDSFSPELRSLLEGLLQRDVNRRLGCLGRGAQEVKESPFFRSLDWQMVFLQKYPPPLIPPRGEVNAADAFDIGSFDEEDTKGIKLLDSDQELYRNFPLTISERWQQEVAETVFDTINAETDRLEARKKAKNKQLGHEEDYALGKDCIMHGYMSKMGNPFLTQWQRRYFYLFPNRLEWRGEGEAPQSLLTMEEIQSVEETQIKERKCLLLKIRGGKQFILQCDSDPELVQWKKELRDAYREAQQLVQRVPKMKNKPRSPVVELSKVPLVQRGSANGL
ATP-binding cassette sub-family B member 6 (Homo sapiens), sequence (Q9NP58 whole entry, looked up): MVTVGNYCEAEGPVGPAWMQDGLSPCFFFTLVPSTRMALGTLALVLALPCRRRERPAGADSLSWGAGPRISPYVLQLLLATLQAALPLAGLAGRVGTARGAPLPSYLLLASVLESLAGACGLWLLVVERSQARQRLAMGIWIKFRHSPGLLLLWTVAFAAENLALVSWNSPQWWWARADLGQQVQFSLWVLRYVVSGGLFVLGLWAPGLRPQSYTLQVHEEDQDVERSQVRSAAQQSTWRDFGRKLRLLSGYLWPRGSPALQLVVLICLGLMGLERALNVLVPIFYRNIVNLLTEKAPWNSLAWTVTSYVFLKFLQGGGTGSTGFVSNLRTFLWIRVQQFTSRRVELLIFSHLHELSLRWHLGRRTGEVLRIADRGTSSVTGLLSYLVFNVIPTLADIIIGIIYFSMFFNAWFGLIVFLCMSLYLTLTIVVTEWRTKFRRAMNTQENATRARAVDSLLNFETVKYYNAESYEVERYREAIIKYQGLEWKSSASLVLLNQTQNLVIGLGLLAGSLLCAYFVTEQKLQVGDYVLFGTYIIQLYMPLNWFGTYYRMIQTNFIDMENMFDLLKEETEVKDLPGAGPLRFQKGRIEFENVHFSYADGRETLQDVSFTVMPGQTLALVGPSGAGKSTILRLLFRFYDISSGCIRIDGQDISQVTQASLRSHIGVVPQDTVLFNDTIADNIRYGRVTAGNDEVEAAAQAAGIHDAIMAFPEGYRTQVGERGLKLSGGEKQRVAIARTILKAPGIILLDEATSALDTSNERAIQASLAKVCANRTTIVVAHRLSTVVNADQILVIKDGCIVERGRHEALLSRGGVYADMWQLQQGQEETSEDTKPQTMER
Integrin beta-1 (Homo sapiens) + Integrin alpha-4 (Homo sapiens), sequence (P05556 whole entry, looked up): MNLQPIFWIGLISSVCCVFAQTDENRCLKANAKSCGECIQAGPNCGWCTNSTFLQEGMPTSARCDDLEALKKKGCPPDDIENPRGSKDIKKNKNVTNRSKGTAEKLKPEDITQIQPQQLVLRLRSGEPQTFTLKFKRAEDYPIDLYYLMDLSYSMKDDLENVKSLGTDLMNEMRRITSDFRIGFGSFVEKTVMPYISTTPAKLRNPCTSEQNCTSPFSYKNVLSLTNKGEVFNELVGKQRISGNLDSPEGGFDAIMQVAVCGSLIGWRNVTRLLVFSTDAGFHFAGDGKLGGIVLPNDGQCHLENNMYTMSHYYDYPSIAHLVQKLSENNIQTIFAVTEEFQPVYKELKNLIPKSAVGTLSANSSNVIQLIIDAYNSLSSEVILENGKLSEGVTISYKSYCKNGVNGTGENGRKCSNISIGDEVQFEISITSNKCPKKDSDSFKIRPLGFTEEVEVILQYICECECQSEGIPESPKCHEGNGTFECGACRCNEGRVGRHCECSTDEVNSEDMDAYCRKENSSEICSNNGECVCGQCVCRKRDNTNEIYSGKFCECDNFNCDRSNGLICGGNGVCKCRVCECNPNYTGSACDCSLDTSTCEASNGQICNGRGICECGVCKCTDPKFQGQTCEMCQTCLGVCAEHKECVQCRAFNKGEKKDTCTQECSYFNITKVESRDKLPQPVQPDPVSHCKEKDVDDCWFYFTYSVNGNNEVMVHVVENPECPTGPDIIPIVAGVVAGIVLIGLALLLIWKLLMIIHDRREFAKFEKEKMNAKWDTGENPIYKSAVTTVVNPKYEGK
Integrin beta-1 (Homo sapiens) + Integrin alpha-4 (Homo sapiens), sequence (P13612 whole entry, looked up): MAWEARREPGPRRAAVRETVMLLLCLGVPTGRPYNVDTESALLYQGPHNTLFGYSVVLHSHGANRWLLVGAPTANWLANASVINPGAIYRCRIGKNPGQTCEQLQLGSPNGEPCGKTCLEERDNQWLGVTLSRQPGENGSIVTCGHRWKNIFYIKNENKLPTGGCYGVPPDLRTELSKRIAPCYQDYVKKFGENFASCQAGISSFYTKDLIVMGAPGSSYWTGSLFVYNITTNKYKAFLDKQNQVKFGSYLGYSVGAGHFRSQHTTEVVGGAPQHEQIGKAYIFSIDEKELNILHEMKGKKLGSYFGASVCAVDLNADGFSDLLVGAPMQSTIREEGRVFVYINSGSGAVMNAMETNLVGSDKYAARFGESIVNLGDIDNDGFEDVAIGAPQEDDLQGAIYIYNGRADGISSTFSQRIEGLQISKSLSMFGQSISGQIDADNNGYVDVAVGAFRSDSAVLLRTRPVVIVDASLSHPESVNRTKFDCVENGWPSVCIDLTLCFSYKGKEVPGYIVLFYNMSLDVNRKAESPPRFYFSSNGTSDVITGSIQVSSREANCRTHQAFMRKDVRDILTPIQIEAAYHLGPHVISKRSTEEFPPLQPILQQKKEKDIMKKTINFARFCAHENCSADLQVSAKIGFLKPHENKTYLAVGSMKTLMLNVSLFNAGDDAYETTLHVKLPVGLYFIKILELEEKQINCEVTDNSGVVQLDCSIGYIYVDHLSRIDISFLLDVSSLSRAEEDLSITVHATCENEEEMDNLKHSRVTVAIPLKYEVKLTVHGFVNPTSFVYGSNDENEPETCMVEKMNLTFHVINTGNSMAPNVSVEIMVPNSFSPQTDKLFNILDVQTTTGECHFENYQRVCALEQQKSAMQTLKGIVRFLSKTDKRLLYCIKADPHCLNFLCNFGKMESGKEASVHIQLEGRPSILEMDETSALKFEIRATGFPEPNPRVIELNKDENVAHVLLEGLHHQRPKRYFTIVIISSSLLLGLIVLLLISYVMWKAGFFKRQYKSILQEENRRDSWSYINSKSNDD

Structure (SMILES) | double positive events [1] | vesicle binding response [1] | inhibition [2] | superoxide response (% of plate) [3] | aptamer binding inhibition [4] | inhibition [5] | response [6] | binding (% of control) [7] | efflux inhibition (fraction of control) [8] | inhibition [9] | differentiation response [10] | response [11]
O=C(O)c1cc(-c2ccccc2)nc2ccccc12 | 62% | 151% (inactive) | 23.1% (inactive) | 98.3% (inactive) | 4% (inactive) | 27.6% (inactive) | -5.56% (inactive) | 96.2% (inactive) | 0.1 (inactive) | -2% (inactive) | 6.26% (inactive) | 
Cn1c(=O)[nH]c(=O)c2c1nc(Br)n2CCCO | 64.5% | 261% (inactive) | 6.29% (inactive) | 90.2% (inactive) | 0% (inactive) | 7.12% (inactive) | 0.07% (inactive) | 109% (inactive) | -0.01 (inactive) | 8% (inactive) | -24.4% (inactive) | 
O=C(O)CCn1c(=S)n(CCC(=O)O)c2ccccc21 | 53.4% | 162% (inactive) | 8.15% (inactive) | 112% (inactive) | 4% (inactive) | 4.52% (inactive) | -0.83% (inactive) | 101% (inactive) | -0.05 (inactive) | 5% (inactive) | -6.66% (inactive) | 
O=C(NCC1CCCCN1)c1cc(OCC(F)(F)F)ccc1OCC(F)(F)F (stereo not drawn) | 51.3% | 183% (inactive) | 1.62% (inactive) | 102% (inactive) | -3% (inactive) | -20.4% (inactive) | 0.89% (inactive) | 103% (inactive) | -0.05 (inactive) | 14% (inactive) | -8.27% (inactive) | 
COc1ccc(C(=O)/C=C/c2cc(C(=O)O)cc3c2OCOC3)c(O)c1 | 54.5% | 202% (inactive) | -3.97% (inactive) | 99.9% (inactive) | 6% (inactive) | -2.5% (inactive) | -6.09% (inactive) | 95.7% (inactive) | -0.43 (inactive) | 0% (inactive) | -1.82% (inactive) | 
c1ccc2c(CC3=NCCN3)cccc2c1 | 49.4% | 192% (inactive) | 11.9% (inactive) | 99% (inactive) | 1% (inactive) | -1.38% (inactive) | 1.28% (inactive) | 96.2% (inactive) | -0.16 (inactive) | 11% (inactive) | 7.87% (inactive) | 
C[C@@H]1C[C@H]2[C@@H]3C[C@H](F)C4=CC(=O)C=C[C@]4(C)[C@@]3(F)[C@@H](O)C[C@]2(C)[C@@]1(O)C(=O)CO | 55% | 206% (inactive) | 2.56% (inactive) | 92.5% (inactive) | 2% (inactive) | -9.58% (inactive) | 10.1% (inactive) | 103% (inactive) | -0.09 (inactive) | 9% (inactive) | -1.82% (inactive) | 
CC12CCC(C(=O)Nc3ccccc3Br)(C/C1=N\O)C2(C)C (stereo not drawn) | 58.3% | 154% (inactive) | -6.77% (inactive) | 92.2% (inactive) | 3% (inactive) | -0.26% (inactive) | 2.28% (inactive) | 96% (inactive) | -0.12 (inactive) | 9% (inactive) | -9.89% (inactive) | 
O=C(NC(CO)Cc1ccc([N+](=O)[O-])cc1)C(Cl)Cl (stereo not drawn) | 57.3% | 146% (inactive) | -11.4% (inactive) | 100% (inactive) | 15% (inactive) | 0.05% (inactive) | 0.32% (inactive) | 100% (inactive) | -0.24 (inactive) | 14% (inactive) | -24.4% (inactive) | 
Cc1ccc2[nH]c3c(=O)n(CCCN4CCN(C)CC4)cnc3c2c1 | 60.7% | 195% (inactive) | 7.22% (inactive) | 99.9% (inactive) | 4% (inactive) | 24.8% (inactive) | -6.94% (inactive) | 99.3% (inactive) | -0.2 (inactive) | 12% (inactive) | 30.5% (inactive) | 
CC(C)OC(=O)C(C)(C)Oc1ccc(C(=O)c2ccc(Cl)cc2)cc1 | 54.1% | 223% (inactive) | 12.8% (inactive) | 106% (inactive) | -1% (inactive) | -5.48% (inactive) | 0.98% (inactive) | 103% (inactive) | -0.09 (inactive) | 7% (inactive) | -13.1% (inactive) | 
CC[C@H](CO)NCCN[C@H](CC)CO | 56.6% | 193% (inactive) | -2.11% (inactive) | 112% (inactive) | -2% (inactive) | -14.5% (inactive) | 2.83% (inactive) | 112% (inactive) | 0.06 (inactive) | 12% (inactive) | -19.6% (inactive) | 
CNc1nc(N(C)C)nc(N(C)C)n1 | 62.1% | 64.3% (inactive) | -2.53% (inactive) |  | -1% (inactive) | 14.9% (inactive) | 3.55% (inactive) | 107% (inactive) | 0.92 (active) | 11% (inactive) | 41.3% (inactive) | 8.29% (inactive)
